# Source: PubChem
# Only a selection was taken, and hits are over-represented in it overall.
# TDP1 cell CPT = DT40-hTDP1 cell growth loss with CPT. chicken DT40 Tdp1-/-;hTDP1 cells + 20 nM CPT, ATP luminescence, 48 h. AID 686979. Potency, µM (series often up to 46.2 µM), inactives show at the top dose activity change, negative = growth inhibition, most hits filed as inhibitors. 420,000 compounds, 12% hits; note: potency is the fitted concentration of half-maximal effect; nearly all actives have a fitted effect of over 55% in size
#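 Chicken DT40 Tdp1-/- cells complemented with human TDP1, 400 cells/well, exposed to compounds plus 20 nM camptothecin for at least 48 h at 37 C; viability read as ATP content by CellTiter-Glo luminescence.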
# HT1080 IDH1KD tx = toxicity to HT-1080 IDH1 knockdown cells (counter line). HT-1080 IDH1 knockdown viability, ATP luminescence, 48 h. Potency, µM (titrated, usually from 46.1 µM), without a hit: at the highest dose activity, negative = toxicity, usual class: cytotoxic. 360,000 compounds, 2% hits;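 note: potency is the fitted concentration of half-maximal effect; 0% = DMSO wells and -100% = cell-free medium wells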
#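 In this qHTS, HT-1080 cells depleted of IDH1 are exposed for 48 h at 37 °C to compound titrations. Toxicity is scored from CellTiter-Glo luminescence, with DMSO as full viability and medium alone as none.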
# IL-1B inflam inh = inhibitors of inflammasome signaling (IL-1 beta secretion). THP-1 LPS/ATP IL-1B secretion, AlphaLISA, 16 h; stronger effect = lower value. activity change, % at 57.5 µM. 360,000 compounds, 4.7% hits. AID 743279; in the data active = activity change below about -50%; inconclusive = mostly about -30% to -49%
#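 Secreted IL-1B measured by AlphaLISA bead assay after 16 h compound exposure of THP-1 cells; compounds (final up to 57.5 uM) added 1 h before LPS (250 ng/mL) and ATP (1.25 mM) stimulation; lower signal means less secretion.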
# ALOX12 inh = inhibitors of human 12S-lipoxygenase ALOX12. purified 12hLO, xylenol orange hydroperoxide absorbance. Potency, µM (highest dose often 108 µM), for inactives: top-dose activity change, negative = inhibition, most hits filed as inhibitors. P18054. 580,000 compounds, 1.1% hits. AID 1671190; note: potency is the fitted concentration of half-maximal effect
# Target sequence (P18054 whole entry, looked up): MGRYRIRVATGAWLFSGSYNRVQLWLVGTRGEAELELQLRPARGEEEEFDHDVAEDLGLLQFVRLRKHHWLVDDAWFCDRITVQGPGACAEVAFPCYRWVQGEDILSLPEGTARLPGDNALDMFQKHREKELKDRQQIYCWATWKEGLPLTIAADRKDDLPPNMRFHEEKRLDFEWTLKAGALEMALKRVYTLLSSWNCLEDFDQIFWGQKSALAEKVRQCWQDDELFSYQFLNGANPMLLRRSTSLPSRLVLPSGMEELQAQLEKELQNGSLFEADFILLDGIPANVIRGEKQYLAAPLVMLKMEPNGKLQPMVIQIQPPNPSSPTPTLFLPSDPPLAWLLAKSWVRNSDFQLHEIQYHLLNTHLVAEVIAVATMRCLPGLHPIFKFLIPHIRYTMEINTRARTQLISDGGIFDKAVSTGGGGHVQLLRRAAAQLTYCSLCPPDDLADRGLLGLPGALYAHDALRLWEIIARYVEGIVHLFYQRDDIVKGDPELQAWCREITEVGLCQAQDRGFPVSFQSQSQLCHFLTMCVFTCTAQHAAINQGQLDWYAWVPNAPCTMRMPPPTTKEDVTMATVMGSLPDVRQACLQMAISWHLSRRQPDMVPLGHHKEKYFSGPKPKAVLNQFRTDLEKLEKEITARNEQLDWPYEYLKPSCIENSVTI
#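 Purified human 12hLO (150 nM final) in 25 mM Hepes, 0.01% Triton X-100, pH 7.0 was preincubated 15 min at room temperature with compound. Then 40 uM arachidonic acid was added, 30 min. Hydroperoxide was read by Fe-XO absorbance ratio 573/405 nm.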
# DT40 TDP1 no CPT = qHTS for Inhibitors of human tyrosyl-DNA phosphodiesterase 1 (TDP1): qHTS in cells in absence of CPT; DT40 Tdp1-/- hTDP1 cells, no CPT, ATP luminescence, 48 h; AID 686978, 2013; 420,000 compounds, 15% hits; Potency, µM (highest dose often 46.2 µM), without a hit: at the top dose activity change, negative = growth inhibition, hits mostly inhibitors; note: potency is the fitted concentration of half-maximal effect; nearly all actives have a fitted effect of over 55% in size
#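 A cellular qHTS used chicken DT40 cells lacking endogenous Tdp1 but carrying stably transfected human TDP1. Compounds were applied without camptothecin, and cell growth kinetics were judged by ATP-dependent luminescence after ≥48 hr.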
# HT1080NT lethal = kills 2HG-producing HT-1080-NT fibrosarcoma cells; 360,000 compounds, 1.6% hits; HT-1080-NT fibrosarcoma viability, CellTiter-Glo ATP luminescence, 48 h; Potency, µM (titrated, usually from 46.1 µM), for inactives: at the top dose activity, negative = less viability, actives largely listed as cytotoxic;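 note: NT is the 2HG producing partner of a matched IDH1 knockdown line; potency is the fitted concentration of half-maximal effect; 0% = DMSO-treated cells and -100% = media-only wells without cells; nearly all actives have a fitted effect of over 55% in size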
#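 Toxicity toward the 2HG-producing NT line was scored as %Activity, normalised to DMSO and no-cell wells, from CellTiter-Glo luminescence after 48 hours' treatment.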
# Numbers without * were called inactive; i = inactive; ? = inconclusive; / = no result given; [ ] = remark or other dose. Unless noted, calls come from the whole dose curve; as a rule, active = well fitted curve in the direction sought with a large enough effect; inconclusive = small, poorly fitted or top-dose-only effect, or another doubt; inactive = no such curve, though single readings can be large; an effect the other way counts as inactive or inconclusive. Unless noted, % is set by controls: 0 for no effect and ±100 for the full control effect.
SMILES,TDP1 cell CPT,HT1080 IDH1KD tx,IL-1B inflam inh,ALOX12 inh,DT40 TDP1 no CPT,HT1080NT lethal
N=c1ccn(Cc2ccc(Cl)cc2)cc1,5.2µM*,-23%,-22,6%,3.7µM*,-17%
Cc1n(Cc2ccccc2)c2cc([N+](=O)[O-])ccc2[n+]1Cc1ccccc1,?,1%,-14,-7%,21µM*,0%
O=C(/C=C/c1ccc(Cl)cc1)NCc1ccco1,?,3%,-27,19%,?,-2%
CCOC(=O)C1=C[C@@H](c2ccccc2)N(S(=O)(=O)c2ccc(C)cc2)[C@H]1c1ccc(F)cc1,?,-1%,6,-4%,?,8%
O=C(NCCCO)C1CC(=O)N(c2n[nH]c3cc(Br)ccc23)C1 (centres undefined),/,/,/,9%,/,/
COCC(=O)N1CCOC[C@H](Oc2ccc(C(F)(F)F)cn2)C1,/,/,/,39%[176 µM],/,/
CCOC(=O)c1cc2sccc2n1CC(=O)OC(C)C,-8%,-6%,5,2%,-5%,7%
O=C(NCc1ccc2c(c1)OCO2)c1ccc(CS(=O)Cc2ccc(Cl)cc2)o1 (centres undefined),-12%,-5%,-69*,?,-15%,3%
Cc1ccn(CC(=O)N2CC(F)(F)C[C@H]2c2nc(C3CC3)no2)n1,/,/,/,12%,/,/
Cc1ccc(C2=NC3(CCCCC3)N=C2SCC(=O)Nc2ccc3c(c2)OCCO3)cc1,21µM*,-24%,-93*,380%,?,?
COc1cccc(NC(=O)CN(C)C(C)C(=O)Nc2cc(Cl)ccc2OC)c1 (centres undefined),/,/,/,-6%,/,/
COc1ccccc1N1CCN(c2ccc3c(c2)S(=O)(=O)c2cccc(C(=O)NCc4ccc(F)cc4)c2C3=O)CC1,?,-1%,-6,-6%,2.6µM*,-4%
CCN(CC(=O)NCCc1ccc(S(N)(=O)=O)cc1)Cc1nc2ccccc2c(=O)[nH]1,21µM*,0%,15,-12%,?,8%
O=C(Nc1cccc(C(F)(F)F)c1)c1c(Cl)cccc1Cl,/,/,/,-13%,/,/
C=CCn1c(C)cc(C(=O)COC(=O)Cn2cnc3c2c(=O)n(C)c(=O)n3C)c1C,/,/,/,-10%,/,/
CC1(C)CC2(OC2c2ccccc2[N+](=O)[O-])C(=O)c2ccccc21 (centres undefined),16µM*,-12%,3,-21%,18µM*,-12%
Cc1noc2c(NCCN(C)C)cc(-c3ccc(Cl)cc3)nc12,/,/,/,11%[176 µM],/,/
Cc1ccc(NC(=S)Nc2ccccn2)cc1C,23µM*,-1%,57,?,16µM*,15%
COc1cccc2sc(N3CCN(C(=O)CS(=O)(=O)c4ccc(Cl)cc4)CC3)nc12,16µM*,/,/,-27%,18µM*,/
CN(Cc1ccccc1)C(=O)CSc1c2c(nc3ccc(Cl)cc13)CCCC2,?,/,/,-20%,16µM*,/
CCc1nc2ccccc2c(NC(=O)CN(C)C)c1C,/,/,/,-3%,/,/
COc1cc(OC)c(NS(=O)(=O)c2ccc3c(c2)NC(=O)CO3)cc1Cl,18µM*,-12%,0,-10%,?,-2%
Clc1ccc(-c2csc(NC3CC3)n2)cc1,/,/,/,8.9µM*,/,/
CCOC(=O)c1c(C)n(C)c2ccc(OC(=O)c3ccoc3)cc12,3%,0%,-7,-19%,-5%,?
COC(=O)c1c(NC(=O)c2ccc(S(=O)(=O)N3CCCCC3)cc2)sc2c1CCN(C)C2,4.6µM*,/,/,?,4.6µM*,/
SMILES,TDP1 cell CPT,HT1080 IDH1KD tx,IL-1B inflam inh,ALOX12 inh,DT40 TDP1 no CPT,HT1080NT lethal
CC1CN(CCOc2ccc(Cl)c(Cl)c2)CC(C)O1 (centres undefined),?,8%,15,0.45µM*,?,11%
C/C(c1cccs1)=[N+](\[O-])C(C)/C(=N/O)c1cccs1 (centres undefined),/,/,/,22%,/,/
COC(=O)c1c(SC)nc2ccccc2c1OCc1ccc(C)cc1C,?,/,/,?,26µM*,/
Nc1nc2ccccc2n1/N=C/c1ccc(Br)cc1,?,10%,11,-1%,16µM*,7%
C#CCN(C[C@@H]1[C@@H](OC(=O)NCCCCCC)[C@@H](OC(=O)NCCCCCC)Cn2c(=O)ccc(=O)n21)S(=O)(=O)c1ccc(C)cc1,4.6µM*,4.1µM*,-107*,?,3.3µM*,4.6µM*
CCOc1ccc(S(=O)(=O)N2CCN=C2c2ccccc2)c(C)c1C,16µM*,-21%,i,-1%,23µM*,-21%
CCCCCCC(=O)N(O)C1CC(=O)N(Cc2ccccc2)C1=O (centres undefined),13µM*,?,-87*,?,13µM*,?
COC(=O)[C@@]12C[C@@H](CC(=O)NCC34CC5CC(CC(C5)C3)C4)C(=O)N(Cc3cccc4ccccc34)C1=CCC(C)(C)C2,?,-12%,-21,-16%,?,-22%
Cc1cc(C)cc(NC(=O)C(=O)NCC2CCCN2S(=O)(=O)c2cccs2)c1 (centres undefined),7.3µM*,-6%,-5,12%,10µM*,1%
CCCCC(=O)N(C)c1c(C)nc2ccc(C(=O)NCc3ccccc3OC)cn12,-5%,7%,8,-19%,-5%,5%
CN1CCc2c(OCC(=O)NC3CCCCC3)cccc2C1=O,-1%,8%,0,0%,-4%,8%
CC(=O)NC(NC(=S)Nc1ccc(N=Nc2ccccc2)cc1)C(Cl)(Cl)Cl (centres undefined),?,?,-19,-14%,?,?
CC1CN(C(=S)NC(=O)c2ccc([N+](=O)[O-])cc2)CC(C)O1 (centres undefined),6%,7%,25,-11%,1%,6%
COc1ccccc1OCC(=O)NCC1CCCN(C(=O)c2ccccc2SC)C1 (centres undefined),?,8%,14,-5%,15µM*,10%
Cc1ccc(OCc2nc3ccccc3n2Cc2ccccc2Cl)cc1,21µM*,/,/,-23%,?,/
CCOC(=O)C1CCCN(S(=O)(=O)c2cc(-c3nc(-c4ccc(Cl)cc4)no3)sc2C)C1 (centres undefined),/,/,/,2%,/,/
O=C(C1=C(Nc2ccc(N3CCCC3)c(Cl)c2)c2ccccc2S1(=O)=O)N1CCOCC1,/,/,/,0%,/,/
Cc1nc2ccccc2c(C)c1CC(=O)NCCc1ccccc1F,/,/,/,18µM*,/,/
O=C(NCCc1cnc[nH]1)[C@@H]1C[C@H]2C(=O)NCCCCCCN(S(=O)(=O)c3cccs3)[C@H]2C1,/,/,/,0%,/,/
